Results filed as inconclusive are left out. A call without a number means that no potency is given here. Activity calls are given as the source filed them. The call rests on the fitted dose curve; in most records, active means well fitted cell-killing curve with a large enough effect; inconclusive means small, poorly fitted or top-dose-only effect, or effect the other way; inactive means flat fitted curve, though single readings scatter.
Potency means the concentration at half of the fitted maximal effect.

For one test, the system named is CAOV3. Briefly: Primary qHTS to identify gynecologic anti-cancer compounds using libraries of approved drugs and bioactive compounds (AID 1345084). Further: nearly all actives have a fitted effect of over 55% in size. As to conditions: Gynecologic cancer cell panel viability, ATPlite luminescence, 48 h; series mostly up to 57.5 µM. In a few lines: (§1)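 Cell viability after 48 h drug treatment, ATPlite luminescence readout; five doses.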
Turning to `CCCCOc1ccc(OCCCN2CCOCC2)cc1`, the Potency result is “inactive”.

For the compound `CC(=O)[C@H]1CC[C@H]2[C@@H]3C[C@H](C)C4=CC(=O)CC[C@]4(C)[C@H]3[C@@H](O)C[C@]12C`, the Potency entry was “inactive”.

Regarding `CC(=O)N/N=C/c1ccc([N+](=O)[O-])o1`, the Potency result was “inactive”.

With `COc1cc2c(cc1OC)[C@@H]1CC(=O)[C@@H](CC(C)C)CN1CC2`, the Potency result was “inactive”.

As for `C=C1C[C@H]2[C@@H]3C=C(C)C4=CC(=O)CC[C@]4(C)[C@H]3CC[C@]2(C)[C@@]1(OC(C)=O)C(C)=O`, the Potency result was “inactive”.

As for `CN(C)CCCOc1nn(Cc2ccccc2)c2ccccc12`, the Potency result was “inactive”.

On to `C=C1C(=C/C=C2\CCC[C@]3(C)[C@@H]([C@H](C)/C=C/[C@@H](O)C4CC4)CC[C@@H]23)C[C@@H](O)C[C@@H]1O`, for which the Potency result is “inactive”.

Consider `CN(C/C=C/c1ccccc1)Cc1cccc2ccccc12`, for which the Potency entry was “inactive”.

As for `OC(CCN1CCCCC1)(c1ccccc1)c1ccccc1`, the Potency entry is “inactive”.

Take `CC1(C)O[C@@H]2C[C@H]3[C@@H]4CCC5=CC(=O)CC[C@]5(C)[C@@]4(F)[C@@H](O)C[C@]3(C)[C@]2(C(=O)CCl)O1`: the Potency result is “inactive”.

On to `c1ccc(OCc2ccc(CCCN3CCOCC3)cc2)cc1`, for which the Potency entry was “inactive”.

`COC1=CC(=O)C[C@@H](C)[C@]12Oc1c(Cl)c(OC)cc(OC)c1C2=O`: the Potency result is “inactive”.

Regarding `CCCCCCC[N+](CC)(CC)CCCCc1ccc(Cl)cc1`, the Potency was 11.2 µM (active).

For `CC1(C)O[C@@H]2C[C@H]3[C@@H]4C[C@H](F)C5=CC(=O)C=C[C@]5(C)[C@H]4[C@@H](O)C[C@]3(C)[C@]2(C(=O)CO)O1`, the Potency result is “inactive”.

Turning to `CCOC(=O)[C@H](CCc1ccccc1)N[C@@H](C)C(=O)N1Cc2ccccc2C[C@H]1C(=O)O`, the Potency entry is “inactive”.

Regarding `Oc1ccc(Cl)c2cccnc12`, the Potency result was “inactive”.

Take `C/C=C(/C(=C/C)c1ccc(O)cc1)c1ccc(O)cc1`: the Potency result is “inactive”.

Take `C[C@@H]1C[C@H]2[C@@H]3CCC4=CC(=O)C=C[C@]4(C)[C@@]3(F)[C@@H](O)C[C@]2(C)[C@H]1C(=O)CO`: the Potency entry is “inactive”.

For the compound `c1ccc(CNCCNCc2ccccc2)cc1`, the Potency result is “inactive”.

With `CCCCCC=CCC=CCCCCCCCC(=O)OCC`, the Potency result is “inactive”.

For the compound `COc1ccc(CN2CCN(C(c3ccc(F)cc3)c3ccc(F)cc3)CC2)c(OC)c1OC`, the Potency entry is “inactive”.

Regarding `CN(C)CC/C=C1\c2ccccc2Sc2ccc(Cl)cc21`, the Potency entry was “inactive”.

The next test has as its system CASKI. The test is described as above. The conditions noted are these: Gynecologic cancer cell panel viability, ATPlite luminescence, 48 h; series mostly up to 57.5 µM. In a few lines:
as §1
On to `COc1cc2c(cc1OC)C(C(C(=O)N(CCc1ccc(OC)c(OC)c1OC)CCc1ccc(OC)c(OC)c1OC)c1ccccc1)=NCC2` (centres undefined), for which the Potency entry was “inactive”.

With `C[C@H]1C[C@H]2[C@@H]3CCC4=CC(=O)C=C[C@]4(C)[C@@]3(Cl)[C@@H](O)C[C@]2(C)[C@@]1(O)C(=O)CO`, the Potency result is “inactive”.

In the case of `CCCCOc1ccc(OCCCN2CCOCC2)cc1`, the Potency result was “inactive”.

On to `CC(=O)[C@H]1CC[C@H]2[C@@H]3C[C@H](C)C4=CC(=O)CC[C@]4(C)[C@H]3[C@@H](O)C[C@]12C`, for which the Potency result is “inactive”.

As to `O=C(OCC(O)CO)c1ccccc1Nc1ccnc2cc(Cl)ccc12` (centres undefined), the Potency result is “inactive”.

Take `CC(=O)N/N=C/c1ccc([N+](=O)[O-])o1`: the Potency entry is “inactive”.

Turning to `COc1cc2c(cc1OC)[C@@H]1CC(=O)[C@@H](CC(C)C)CN1CC2`, the Potency entry is “inactive”.

For the compound `C=C1C[C@H]2[C@@H]3C=C(C)C4=CC(=O)CC[C@]4(C)[C@H]3CC[C@]2(C)[C@@]1(OC(C)=O)C(C)=O`, the Potency entry is “inactive”.

Regarding `CN(C)CCCOc1nn(Cc2ccccc2)c2ccccc12`, the Potency result is “inactive”.

Turning to `C=C1C(=C/C=C2\CCC[C@]3(C)[C@@H]([C@H](C)/C=C/[C@@H](O)C4CC4)CC[C@@H]23)C[C@@H](O)C[C@@H]1O`, the Potency entry was “inactive”.

As to `CN(C/C=C/c1ccccc1)Cc1cccc2ccccc12`, the Potency entry was “inactive”.

Regarding `OC(CCN1CCCCC1)(c1ccccc1)c1ccccc1`, the Potency entry is “inactive”.

With `CN1CCC(=C2c3ccccc3Sc3ccccc32)CC1`, the Potency result was “inactive”.

For `CC1(C)O[C@@H]2C[C@H]3[C@@H]4CCC5=CC(=O)CC[C@]5(C)[C@@]4(F)[C@@H](O)C[C@]3(C)[C@]2(C(=O)CCl)O1`, the Potency entry was “inactive”.

Consider `c1ccc(OCc2ccc(CCCN3CCOCC3)cc2)cc1`, for which the Potency result was “inactive”.

For the compound `COC1=CC(=O)C[C@@H](C)[C@]12Oc1c(Cl)c(OC)cc(OC)c1C2=O`, the Potency entry was “inactive”.

With `COc1cccc2c1C(=O)c1c(O)c3c(c(O)c1C2=O)C[C@@](O)(C(C)=O)C[C@@H]3O[C@H]1C[C@H](N)[C@H](O)[C@H](C)O1`, the Potency was 0.708 µM (active).

Consider `CCCCCCCCCCCCCCCC[N+](C)(C)CC`, for which the Potency was 8.91 µM (active).

With `O=C1[C@H]2CCCC[C@H]2C(=O)N1CCCCN1CCN(c2nsc3ccccc23)CC1`, the Potency entry is “inactive”.

On to `CCCCCCC[N+](CC)(CC)CCCCc1ccc(Cl)cc1`, for which the Potency is 10 µM (active).

For `CN(C)C(=S)SC(=S)N(C)C`, the Potency result is “inactive”.

Regarding `CC1(C)O[C@@H]2C[C@H]3[C@@H]4C[C@H](F)C5=CC(=O)C=C[C@]5(C)[C@H]4[C@@H](O)C[C@]3(C)[C@]2(C(=O)CO)O1`, the Potency result was “inactive”.

Regarding `CCOC(=O)[C@H](CCc1ccccc1)N[C@@H](C)C(=O)N1Cc2ccccc2C[C@H]1C(=O)O`, the Potency result is “inactive”.

As for `C=C(CC)C(=O)c1ccc(OCC(=O)O)c(Cl)c1Cl`, the Potency result is “inactive”.

For the compound `Oc1ccc(Cl)c2cccnc12`, the Potency result was “inactive”.

Take `C/C=C(/C(=C/C)c1ccc(O)cc1)c1ccc(O)cc1`: the Potency entry is “inactive”.

For `C[C@@H]1C[C@H]2[C@@H]3CCC4=CC(=O)C=C[C@]4(C)[C@@]3(F)[C@@H](O)C[C@]2(C)[C@H]1C(=O)CO`, the Potency result is “inactive”.

Take `c1ccc(CNCCNCc2ccccc2)cc1`: the Potency entry is “inactive”.

Consider `CCCCCC=CCC=CCCCCCCCC(=O)OCC`, for which the Potency entry is “inactive”.

With `COc1ccc(CN2CCN(C(c3ccc(F)cc3)c3ccc(F)cc3)CC2)c(OC)c1OC`, the Potency entry was “inactive”.

Regarding `CN(C)CC/C=C1\c2ccccc2Sc2ccc(Cl)cc21`, the Potency entry was “inactive”.

In the case of `CCN(CCCc1ccccc1)CCCc1ccccc1`, the Potency result was “inactive”.

These data come from PubChem BioAssay (NCATS).
